Hits are enriched below; roughly 19% of the tested compounds scored in any of these assays.
HT1080 IDH1KD tx: HT-1080 IDH1 knockdown cell toxicity (counter line). actives 2% (n = 360,000). HT-1080 IDH1 knockdown viability, ATP luminescence, 48 h. Potency, µM (top dose mostly 46.1 µM), for the others: at the highest dose activity, negative = toxicity, hits mostly cytotoxic. AID 686971;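 further: potency means the concentration at half of the fitted maximal effect; 0% = DMSO wells and -100% = cell-free medium wells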
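IDH1KD HT-1080 cells, 750/well, RPMI + 5% FBS; compound pinned after 2 h settling; 48 h, 37 °C; CellTiter-Glo luminescence; % activity normalised to DMSO and no-cell wells; curves fitted, classed by r2 and efficacy.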
IL-1B inflam inh: inflammasome signaling inhibition, IL-1 beta readout. THP-1 LPS/ATP IL-1B secretion, AlphaLISA, 16 h; active compounds read low. activity change, % at 57.5 µM. actives 4.7% (n = 360,000). AID 743279; in the data active means activity change below about -50%; inconclusive means mostly about -30% to -49%
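Secreted IL-1B measured by AlphaLISA bead assay after 16 h compound exposure of THP-1 cells; compounds (final up to 57.5 uM) added 1 h before LPS (250 ng/mL) and ATP (1.25 mM) stimulation; lower signal means less secretion.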
HT1080-NT tox: kills 2HG-producing HT-1080-NT fibrosarcoma cells | HT-1080-NT fibrosarcoma viability, CellTiter-Glo ATP luminescence, 48 h | Potency, µM (top dose mostly 46.1 µM), for the others: top-dose activity, negative = less viability, actives largely listed as cytotoxic | actives 1.6% (n = 360,000) | AID 686970;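 further: NT is the 2HG producing partner of a matched IDH1 knockdown line; potency means the concentration at half of the fitted maximal effect; 0% = DMSO-treated cells and -100% = media-only wells without cells; nearly all actives have a fitted effect of over 55% in size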
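Toxicity toward the 2HG-producing NT line was scored as %Activity, normalised to DMSO and no-cell wells, from CellTiter-Glo luminescence after 48 hours' treatment.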
TDP1 cell CPT: growth inhibition of DT40 Tdp1-/-;hTDP1 cells with camptothecin (screen for TDP1 inhibitors) | chicken DT40 Tdp1-/-;hTDP1 cells + 20 nM CPT, ATP luminescence, 48 h | Potency, µM (top dose mostly 46.2 µM), inactives show at the highest dose activity change, negative = growth inhibition, actives largely listed as inhibitors | actives 12% (n = 420,000) | AID 686979; further: potency means the concentration at half of the fitted maximal effect; nearly all actives have a fitted effect of over 55% in size
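Chicken DT40 Tdp1-/- cells stably complemented with human TDP1 were seeded at 400 cells/well in medium containing 20 nM camptothecin, exposed to pin-transferred compounds, and grown at 37 °C for at least 48 hr. Viability was read as ATP luminescence.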
TDP1 cell noCPT: qHTS for Inhibitors of human tyrosyl-DNA phosphodiesterase 1 (TDP1): qHTS in cells in absence of CPT. DT40 Tdp1-/- hTDP1 cells, no CPT, ATP luminescence, 48 h. Potency, µM (top dose mostly 46.2 µM), inactives show at the highest dose activity change, negative = growth inhibition, actives largely listed as inhibitors. actives 15% (n = 420,000). AID 686978, 2013; further: potency means the concentration at half of the fitted maximal effect; nearly all actives have a fitted effect of over 55% in size
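Growth of hTDP1-complemented DT40 Tdp1-knockout cells is measured by ATP luminescence after at least 48 hr compound exposure at 37 °C, with DMSO substituting for the 20 nM CPT used in the parallel screen.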
ELG1 repair inh: ELG1-dependent DNA repair inhibition; Potency, µM (top dose mostly 46.1 µM), for the others: at the top dose activity change, negative = inhibition, usual class: inhibitors; actives 2.3% (n = 330,000); HEK293T ELG1-luciferase reporter, luminescence, 16 h; DNA damage induced by 5-fluorouridine; further: potency means the concentration at half of the fitted maximal effect; nearly all actives have a fitted effect of over 55% in size
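DMSO vehicle served as the neutral condition. Each well held 2,000 cells given 5-fluorouridine plus compound; after 16 hr at 37 °C/5% CO2, ONE-Glo was added and luciferase measured 30 min later.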
An asterisk follows results filed as active; i = inactive; u = inconclusive; x = not tested or not shown; [ ] = dose if it differs, or a comment. Unless noted, the call rests on the fitted dose curve; in most records, active means well fitted curve in the direction sought with a large enough effect; inconclusive means small, poorly fitted or top-dose-only effect, or another doubt; inactive means no such curve, though single readings can be large; an effect the other way counts as inactive or inconclusive. Unless noted, on the % scale 0 is the no-effect control and ±100 the full control effect.

SMILES | HT1080 IDH1KD tx | IL-1B inflam inh | HT1080-NT tox | TDP1 cell CPT | TDP1 cell noCPT | ELG1 repair inh
COc1ccccc1N(C)S(=O)(=O)c1ccc(C(=O)Nc2cc(F)ccc2C)cc1 | -9.7% | u | 0.0% | u | u | 18.3µM*
Cc1ccc(NC(=O)C2(C)CCN2C(=O)Cc2ccc(-c3ccccc3)cc2)cc1 (stereo not given) | u | -1.3 | u | 16.4µM* | 16.4µM* | x
COc1ccc(CNC(=O)c2ccc3c(c2)CCN3S(=O)(=O)c2ccc(Cl)cc2)cc1 | x | x | x | u | 16.4µM* | x
COc1ccc(/C=C/C(=O)NC(=S)NNC(=O)c2cccnc2)cc1 | -22.5% | 30.9 | -1.8% | u | u | 0.5%
COC(=O)C1=C(C(=O)OC)[C@]2([C@@H]3CCCCN[C@@H](Cc4ccccc4)C(=O)N3Cc3ccccc3)C=C[C@H]1O2 | 4.4% | -0.2 | 10.1% | 14.6µM* | 13µM* | x
CCC(CC)C(=O)N(C)c1c(C)nc2c(OCc3cccc(Cl)c3)cccn12 | -29.3% | 18.9 | -18.3% | 20.6µM* | 11.6µM* | x
CCCCn1nnnc1C1(C)CCC(=O)N1Cc1cc(OC)ccc1OC (stereo not given) | -1.4% | 0.0 | 6.5% | -7.5% | -14.5% | x
CCOCC(=O)NC1CCc2cc(OC)c(OC)c(OC)c2-c2ccc(SC)c(=O)cc21 (stereo not given) | u | 0.0 | 0.0116µM* | 0.0146µM* | 0.164µM* | x
O=C(CSc1nc2c(oc3ccccc32)c(=O)n1-c1ccccc1)Nc1ccc(F)c(Cl)c1 | x | x | x | u | 13µM* | x
COc1ccc(N2CCN(c3cc(=O)n(Cc4ccc(F)cc4)c(=O)[nH]3)CC2)cc1 | -13.3% | 39.3 | u | u | u | -12.0%
Cc1ccc([C@H]2C[C@H](n3cc(-c4ccc(F)cc4)nn3)[C@@H](O)CN2CC2CCCCC2)cc1 | 7.3% | -5.8 | 9.0% | u | u | x
O=C(CSc1ncccc1-c1nc2ccccc2[nH]1)NC1CC1 | -4.8% | -9.3 | 3.2% | -27.8% | -1.0% | 27.5%
CC(C)c1ccc(-c2noc(SCC(=O)N3CCCCC3C)n2)cc1 (stereo not given) | x | x | x | u | 14.6µM* | x
CC1CCCCC1NC(=O)Cn1cnc2sccc2c1=O (stereo not given) | 1.9% | -10.6 | 8.3% | -27.4% | -6.4% | 10.8%
CCc1ccc(S(=O)(=O)/N=C2\C=C(Nc3ccc(C(=O)O)cc3)C(=O)c3ccccc32)cc1 | 18.4µM* | -98.8* | 16.4µM* | 18.4µM* | 23.1µM* | 4.61µM*
CCn1c(SCC(=O)Nc2nccs2)nnc1-c1cc2cccc(OC)c2o1 | 17.5% | 15.6 | 1.4% | 2.5% | 0.4% | -1.6%
Cc1cc(Nc2ccccc2)n(-c2ccccc2)n1 | -2.9% | 19.2 | -14.5% | -17.6% | u | u
Cc1nc2ccn(Cc3ccco3)c(=O)c2cc1C(=O)NCc1ccccc1 | x | x | x | -25.2% | -14.6% | x
Cc1ccccc1NC(=O)CSc1ccc(-c2ccc(-n3cccn3)cc2)nn1 | 3.7% | 8.2 | 3.0% | -3.7% | 7.9% | 4.0%
COc1ccc(C(c2nnnn2Cc2ccc(F)cc2)N2CCN(c3ccccc3)CC2)cc1 (stereo not given) | -14.8% | -20.3 | -7.8% | u | u | -25.5%
Cc1ccc(OCC(O)Cn2c(=N)n(CCN3CCCCC3)c3ccccc32)cc1 (stereo not given) | u | -50.0* | 16.4µM* | 5.17µM* | 23.1µM* | -14.4%
CCCC(O)(c1ccc(OC)cc1)C(CN1CCOCC1)c1ccccc1 (stereo not given) | -13.0% | -5.4 | -5.5% | u | u | u
C=CCC1(CC=C)CCCN1C(=O)c1cc(COc2cccc(OC)c2)on1 | -12.0% | -7.7 | 0.0% | u | u | -3.7%
Cc1ccc(CN(C)C(=O)c2cccc(S(=O)(=O)N3CCc4ccccc4C3)c2)o1 | 0.1% | -26.8 | -1.3% | -22.6% | -18.9% | u
O=C(NCCOc1ccccc1F)c1cccc(S(=O)(=O)N2CCN(c3ccccc3)CC2)c1 | -2.3% | -27.8 | -2.9% | u | 25.9µM* | u
SMILES | HT1080 IDH1KD tx | IL-1B inflam inh | HT1080-NT tox | TDP1 cell CPT | TDP1 cell noCPT | ELG1 repair inh
CCC(C)[C@H](NC(=O)N1CCn2c1nc1ccccc12)C(=O)NCc1ccccc1 (stereo not given in full) | -16.6% | 0.0 | -19.8% | u | u | 1.1%
COc1ccc(C)cc1NC(=O)CSc1ccc(-c2ccccn2)nn1 | u | i | -14.4% | u | 20.6µM* | -11.4%
Cc1oc2ncn(CC(C)C)c(=O)c2c1C(=O)N(Cc1ccccc1)C(C)C | x | x | x | -23.3% | u | x
Cc1cccc(Nc2nc(-c3ccc(O)c(O)c3)cs2)n1 | u | -4.4 | u | 2.06µM* | 1.64µM* | u
COc1ccc(C(c2nnnn2Cc2ccc(F)cc2)N2CCN(c3ccc(OC)cc3)CC2)cc1 (stereo not given) | -11.3% | -21.9 | -7.0% | 23.1µM* | 14.6µM* | -0.8%
CCCn1ccc2c(OCC(=O)Nc3ccc(C(F)(F)F)cc3)cccc2c1=O | x | x | x | -12.0% | u | x
CC(C)[C@H](NC(=O)c1ccc(C(C)(C)C)cc1)C(=O)N1CCN(Cc2ccc3c(c2)OCO3)CC1 | 18.4µM* | -72.3* | u | 3.66µM* | 3.66µM* | 16.4µM*
N=c1n(N)c2ccccc2n1CC(=O)c1ccc(Br)cc1 | u | -93.7* | u | 23.1µM* | 20.6µM* | u
CCOc1ccc(NC(=S)NC(=O)c2c(Cl)cnn2CC)c([N+](=O)[O-])c1 | 4.4% | -15.1 | 7.3% | 3.5% | -3.6% | 0.5%
O=C(NCCO)c1ccc(Cl)c(Cl)c1 | 6.5% | 15.1 | 7.2% | -15.0% | -14.0% | 18.3%
C[C@H]1CN([C@@H](C)CO)C(=O)c2cc(Br)cnc2O[C@@H]1CN(C)S(=O)(=O)c1ccccc1 | 1.8% | 8.1 | 3.8% | u | u | x
